Laboratory results from PubChem BioAssay AID1159580 (chemical genetic matrix, 2015).
The whole screen tested about 5,500 compounds, of which about 2,000 (36%) were called active. Another 18% or so got no clear call; they are omitted. Cut-off read from the data, not from the text of the source: active = normalized growth mostly below about 0.91 (no sharp cut-off); inconclusive = no clear call, values can overlap the other calls; inactive = mostly above about 0.92. The list shows a part of the results.

Assay: chemical genetic growth profiling, strain panel (AID 1159580);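 note: tested at 20 µM; growth read once vehicle control cultures reached saturation at 30 °C; 1 = growth at the plate median or of vehicle wells; lower values mean less growth of the strain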
Conditions: growth OD

Measured: normalized growth

CCC(C)C(=O)O[C@H]1[C@H](O)C2C(CN3CC(C)CCC3[C@@]2(C)O)C2C[C@]34O[C@]5(O)C(OC(=O)C(C)(O)CC)CC[C@@]3(C)C5C(OC(C)=O)[C@@H](OC(C)=O)C4[C@@]21O (stereo partly specified)
inactive: S. cerevisiae deletion strains, locus YKL009W, strain mrt4, hits give low values 1.01 | S. cerevisiae deletion strains, locus YKL068W, hits give low values 1.01 | S. cerevisiae deletion strains, locus YKL085W, strain MDH1 (second series), hits give low values 1.03 | S. cerevisiae deletion strains, locus YKL085W, strain MDH1, hits give low values 1.03 | S. cerevisiae deletion strains, locus YKL160W, strain elf1, hits give low values 1.04 | S. cerevisiae deletion strains, locus YKL190W, strain CNB1, hits give low values 1 | S. cerevisiae deletion strains, locus YKR001C, strain vps1, hits give low values 0.983 | S. cerevisiae deletion strains, locus YKR026C, strain gcn3, hits give low values 1.01 | S. cerevisiae deletion strains, locus YKR091W, strain srl3, hits give low values 1.02 | S. cerevisiae deletion strains, locus YLL001W, strain dnm1, hits give low values 1.02 | S. cerevisiae deletion strains, locus YLL026W, hits give low values 1.01 | S. cerevisiae deletion strains, locus YLL041C, strain sdh2, hits give low values 1.04 | S. cerevisiae deletion strains, locus YLR027C, strain aat2, hits give low values 1.02 | S. cerevisiae deletion strains, locus YLR039C, strain RIC1, hits give low values 1.02 | S. cerevisiae deletion strains, locus YLR058C, strain SHM2, hits give low values 1.01 | S. cerevisiae deletion strains, locus YLR102C, strain apc9, hits give low values 0.995 | S. cerevisiae deletion strains, locus YLR113W, strain HOG1, hits give low values 0.983 | S. cerevisiae deletion strains, locus YLR221C, strain rsa3, hits give low values 1.01 | S. cerevisiae deletion strains, locus YLR258W, strain gsy2, hits give low values 1.01 | S. cerevisiae deletion strains, locus YLR262C, strain YPT6 (second series), hits give low values 1.02 | S. cerevisiae deletion strains, locus YLR262C, strain YPT6, hits give low values 1.05 | S. cerevisiae deletion strains, locus YLR268W, strain sec22, hits give low values 0.984 | S. cerevisiae deletion strains, locus YLR320W, strain mms22, hits give low values 1.02 | S. cerevisiae deletion strains, locus YLR330W, strain CHS5, hits give low values 1.01 | S. cerevisiae deletion strains, locus YLR342W, strain FKS1 (second series), hits give low values 1 | S. cerevisiae deletion strains, locus YLR342W, strain FKS1, hits give low values 1.01 | S. cerevisiae deletion strains, locus YLR357W, strain rsc2, hits give low values 1.01 | S. cerevisiae deletion strains, locus YLR370C, strain arc18, hits give low values 1.03 | S. cerevisiae deletion strains, locus YLR371W, strain rom2, hits give low values 0.984 | S. cerevisiae deletion strains, locus YLR384C, strain iki3, hits give low values 1.02 | S. cerevisiae deletion strains, locus YLR418C, strain cdc73, hits give low values 0.994 | S. cerevisiae deletion strains, locus YML016C, strain PPZ1, hits give low values 1.01 | S. cerevisiae deletion strains, locus YML032C, strain rad52, hits give low values 0.989 | S. cerevisiae deletion strains, locus YML120C, strain ndi1, hits give low values 1.01 | S. cerevisiae deletion strains, locus YML124C, strain tub3, hits give low values 0.981 | S. cerevisiae deletion strains, locus YMR058W, strain fet3, hits give low values 1.02 | S. cerevisiae deletion strains, locus YMR078C, strain ctf18, hits give low values 0.986 | S. cerevisiae deletion strains, locus YMR125W, strain sto1, hits give low values 1.02 | S. cerevisiae deletion strains, locus YMR129W, hits give low values 1.02 | S. cerevisiae deletion strains, locus YMR205C, strain PFK2, hits give low values 1.03 | S. cerevisiae deletion strains, locus YMR223W, strain ubp8, hits give low values 0.985 | S. cerevisiae deletion strains, locus YMR231W, strain pep5, hits give low values 1.02 | S. cerevisiae deletion strains, locus YMR263W, strain SAP30, hits give low values 1 | S. cerevisiae deletion strains, locus YMR307W, strain GAS1, hits give low values 1.02 | S. cerevisiae deletion strains, locus YNL067W, strain RPL9B, hits give low values 1.02 | S. cerevisiae deletion strains, locus YNL071W, strain lat1, hits give low values 1.03 | S. cerevisiae deletion strains, locus YNL128W, strain TEP1, hits give low values 1.01 | S. cerevisiae deletion strains, locus YNL153C, strain GIM3, hits give low values 1.01 | S. cerevisiae deletion strains, locus YNL183C, strain NPR1, hits give low values 0.99 | S. cerevisiae deletion strains, locus YNL209W, strain ssb2, hits give low values 1.02 | S. cerevisiae deletion strains, locus YNL233W, strain BNI4, hits give low values 1.01 | S. cerevisiae deletion strains, locus YNL248C, strain rpa49, hits give low values 1.08 | S. cerevisiae deletion strains, locus YNL250W, strain rad50, hits give low values 0.984 | S. cerevisiae deletion strains, locus YNL271C, strain bni1, hits give low values 0.982 | S. cerevisiae deletion strains, locus YNL298W, strain CLA4, hits give low values 0.991 | S. cerevisiae deletion strains, locus YNL307C, strain MCK1, hits give low values 0.994 | S. cerevisiae deletion strains, locus YNL322C, strain KRE1 (second series), hits give low values 1.02 | S. cerevisiae deletion strains, locus YNL322C, strain KRE1, hits give low values 1.01 | S. cerevisiae deletion strains, locus YNR049C, strain mso1, hits give low values 1 | S. cerevisiae deletion strains, locus YNR052C, strain pop2, hits give low values 1 | S. cerevisiae deletion strains, locus YOL006C, strain TOP1, hits give low values 1.01 | S. cerevisiae deletion strains, locus YOL012C, strain htz1 0.797 | S. cerevisiae deletion strains, locus YOL147C, strain pex11, hits give low values 0.994 | S. cerevisiae deletion strains, locus YOR001W, strain rrp6, hits give low values 0.998 | S. cerevisiae deletion strains, locus YOR061W, strain CKA2, hits give low values 1.01 | S. cerevisiae deletion strains, locus YOR069W, strain VPS5, hits give low values 1.01 | S. cerevisiae deletion strains, locus YOR070C, strain gyp1, hits give low values 1.03 | S. cerevisiae deletion strains, locus YOR080W, strain dia2, hits give low values 1.04 | S. cerevisiae deletion strains, locus YOR083W, strain WHI5, hits give low values 1.04 | S. cerevisiae deletion strains, locus YOR106W, strain vam3, hits give low values 1.06 | S. cerevisiae deletion strains, locus YOR136W, strain idh2, hits give low values 0.984 | S. cerevisiae deletion strains, locus YOR144C, strain elg1, hits give low values 0.996 | S. cerevisiae deletion strains, locus YOR184W, strain ser1, hits give low values 0.982 | S. cerevisiae deletion strains, locus YOR231W, strain MKK1, hits give low values 0.992 | S. cerevisiae deletion strains, locus YOR265W, strain rbl2, hits give low values 0.998 | S. cerevisiae deletion strains, locus YOR270C, strain vph1, hits give low values 1.11 | S. cerevisiae deletion strains, locus YOR290C, strain snf2, hits give low values 1.06 | S. cerevisiae deletion strains, locus YOR316C, strain cot1, hits give low values 0.99 | S. cerevisiae deletion strains, locus YPL051W, strain arl3, hits give low values 1.01 | S. cerevisiae deletion strains, locus YPL055C, strain LGE1, hits give low values 1.02 | S. cerevisiae deletion strains, locus YPL078C, strain atp4, hits give low values 1.05 | S. cerevisiae deletion strains, locus YPL106C, strain sse1, hits give low values 0.995 | S. cerevisiae deletion strains, locus YPL240C, strain hsp82, hits give low values 1.01 | S. cerevisiae deletion strains, locus YPL241C, strain CIN2, hits give low values 0.988 | S. cerevisiae deletion strains, locus YPL256C, strain CLN2, hits give low values 1.04 | S. cerevisiae deletion strains, locus YPR119W, strain clb2, hits give low values 0.984 | S. cerevisiae deletion strains, locus YPR141C, strain kar3, hits give low values 0.987 | S. cerevisiae deletion strains, locus YPR163C, strain tif3, hits give low values 0.99 | S. cerevisiae deletion strains, locus YPR167C, strain met16, hits give low values 0.974 | S. cerevisiae deletion strains, strain wtn01, hits give low values 0.991 | S. cerevisiae strains, strain wild type, hits give low values 1
